From PubChem BioAssay (NCI)
Compounds without any hit were thinned out: in the full panel of roughly 83,000, 20% have a hit.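 Compound tested at a single concentration for 48 hours in 96-well plates; a percent growth value below 10 was scored as active.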 A number with no mark means an inactive call. The source made the active and inactive calls.

tested on: MDA-MB-468 breast; test: NCI-60 one-dose screen, 48 h (100 = growth as untreated, 0 = no growth, -100 = all killed); conditions: 10 µM unless noted

Structure (SMILES)	growth
CCc1c(C(=O)Nc2ccc3ccccc3c2)[nH]c(C)c1C(C)=O	83.7%
O=C1c2cccnc2C(=O)c2c1c(C(=O)NCCn1ccnc1)c1ccccn21	-6.68% (active)
CCCCCCCC/C=C\CCCCCCCCOc1ccc(CC(=O)NCC[N+]2(C)CCCC2)cc1	33.5%
CCOC(=O)C(Nc1ccccc1)C(=O)OCC	104%
CC1=CCC(OC(=O)C(C)(O)CCC(O)(C(=O)OC2(C)C=CC(O)(C(C)C)CC2)C(C)C)(C(C)C)CC1 (stereo unspecified)	107%
C=CCN1C(=O)c2cccc3c(-c4ccc5c(c4)ncn5C4CCCCC4)ccc(c23)C1=O	34.6%
CC1c2ccccc2-c2ccccc2N1C (stereo unspecified)	103%
C(CCCC1=NCCO1)CCCC1=NCCO1	95%
O=C(NCc1ccccc1)C(Cl)Cl	85.2%
O=[N+]([O-])c1ccc2[nH]c3nccc(NCc4cccc(Cl)c4)c3c2c1	69%
CCOC(=O)N1CCN(CCCCl)CC1	97.4%
N=C(N)c1ccc(-c2ccc(-c3cc(Cl)cc(Cl)c3)o2)o1	-69.1% (active)
CCCCCCCCCCCC(c1ccccc1)N(C)C (stereo unspecified)	95.4%
CCSc1nc(Nc2ccc(S(=O)(=O)Nc3ccon3)cc2)c(C#N)c(-c2cccc(Br)c2)n1	85.1%
Cc1ccc(S(=O)(=O)Nn2c3c(cc(-c4nc5ccccc5s4)c2=O)CCCCCC3)cc1	110%
CC[C@H](C)C(=O)O[C@H]1C[C@@H](C)C=C2C=C[C@H](C)[C@H](CC[C@@H]3C[C@@H](O)CC(=O)O3)[C@H]21	103%
